These results are taken from the supplement of paper PMC13380429.

SMILES strings stand for the structures. Structures can show the parent of a compound that is named as a salt. Values without a mark were called inactive.

This test relates to Vero E6 infected with SARS-CoV-2. Nature of the test: inhibition of SARS-CoV-2 cytopathic effect; higher = more antiviral protection, active = above 15. To be noted: 48 h. On the technique in general: Damage to the host cells serves as the signal in cytopathic effect assays.

Take `O=C(O)CN1C(=O)c2cccc3cccc(c23)C1=O` [alrestatin]: the “inhibition of SARS-CoV-2 cytopathic effect” value (“inhibition” below) reads like this: (1 nM) 5.18%; (8.33 nM) 3.1%; (100 nM) 3.59%; (833.33 nM) 4.81%; (10000 nM) 1.83%.

For `O=C(NCCNCC(O)COc1ccc(O)cc1)N1CCOCC1` (stereo not given) [xamoterol], the “inhibition” value is -2.07% (1 nM); -0.88% (8.33 nM); -0.13% (100 nM); 0.01% (833.33 nM); 3.26% (10000 nM).

For the compound `CC(=O)OCC1=C(C(=O)O)N2C(=O)[C@@H](NC(=O)CSc3ccncc3)[C@H]2SC1` [cephapirin], the “inhibition” value is -1.67% (1 nM); 4.78% (8.33 nM); 6.28% (100 nM); 5.89% (833.33 nM); 2.88% (10000 nM).

For `CCCCCCCC/C=C\CCCCCCCC(=O)N[C@@H](CO)Cc1ccc(O)cc1`, the “inhibition” value by setting is: (1 nM) 0.56%; (8.33 nM) -0.46%; (100 nM) 1.38%; (833.33 nM) 1.23%; (10000 nM) -2.65%.

For the compound `NC(=O)c1cc([N+](=O)[O-])cc([N+](=O)[O-])c1` [nitromide], the “inhibition” value was 0.52% (1 nM); 1.05% (8.33 nM); 1.48% (100 nM); 0.38% (833.33 nM); -0.05% (10000 nM).

`N[C@@H](Cc1cc(-c2ccc(Cl)cc2Cl)cc(CP(=O)(O)O)c1O)C(=O)O`: the “inhibition” value reads like this: (1 nM) 0.73%; (8.33 nM) 2.24%; (100 nM) 2.7%; (833.33 nM) 2.63%; (10000 nM) 2.27%.

In the case of `CCSC(=N)N` [EIT-hydrobromide], the “inhibition” value is, setting by setting: (1 nM) 0.03%; (8.33 nM) -1.2%; (100 nM) -0.94%; (833.33 nM) -0.69%; (10000 nM) -1.4%.

On to `COc1ccccc1OCC(O)CN1CCN(CC(=O)Nc2c(C)cccc2C)CC1` (stereo not given) [ranolazine], for which the “inhibition” value is 0.1% (1 nM); -0.38% (8.33 nM); -2.33% (100 nM); 0.17% (833.33 nM); -0.73% (10000 nM).

In the case of `c1nc2c(NC3CCCCC3)nc(Nc3ccc(N4CCOCC4)cc3)nc2[nH]1` [reversine], the “inhibition” value is 3.13% (1 nM); 6.21% (8.33 nM); 1.52% (100 nM); -0.29% (833.33 nM); -7.06% (10000 nM).

As to `OC[C@H]1O[C@@H](n2cnc3c(NC4CCCC4)nc(Cl)nc32)[C@H](O)[C@@H]1O` [2-chloro-N6-cyclopentyladenosine], the “inhibition” value was -3.44% (1 nM); 0.41% (8.33 nM); 2.9% (100 nM); 2.35% (833.33 nM); -0.77% (10000 nM).

As for `CCCCOC(=O)c1ccc(N)cc1` [butamben], the “inhibition” value is, setting by setting: (1 nM) 3.03%; (8.33 nM) 2.87%; (100 nM) 2.37%; (833.33 nM) 6.53%; (10000 nM) 2.78%.

Consider `COc1cc2ncnc(Nc3cccc(Cl)c3F)c2cc1OC(=O)N1CCN(C)C[C@H]1C`, for which the “inhibition” value was 1.89% (1 nM); 2.48% (8.33 nM); -1.03% (100 nM); -2.96% (833.33 nM); -9.49% (10000 nM).

With `Cc1cc(Nc2ncc(Cl)c(Nc3ccccc3S(=O)(=O)C(C)C)n2)c(OC(C)C)cc1C1CCNCC1` [ceritinib], the “inhibition” value is -0.41% (1 nM); 1.21% (8.33 nM); 2.17% (100 nM); -2.36% (833.33 nM); 58.8% (active) (10000 nM).

For `NC1=NC(=O)N([C@H]2C[C@H](O)[C@@H](CO)O2)CN1`, the “inhibition” value (1 nM) was -1.14%; the “inhibition” value (8.33 nM) was -2.12%; the “inhibition” value (100 nM) was 0.08%; the “inhibition” value (833.33 nM) was 0.71%; the “inhibition” value (10000 nM) was -0.27%.

Consider `O=C(C[C@H]1CC(c2ccc(F)cc2F)=NO1)N1CCOCC1` (racemic), for which the “inhibition” value (1 nM) was -1.54%; the “inhibition” value (8.33 nM) was 0.9%; the “inhibition” value (100 nM) was 2.24%; the “inhibition” value (833.33 nM) is 0.99%; the “inhibition” value (10000 nM) is 1.2%.

`Fc1ccccc1-c1nc2ccn(Cc3ccc(-c4ccc(C(F)(F)F)cc4C(F)(F)F)nn3)cc-2n1` [tegobuvir]: the “inhibition” value reads like this: (1 nM) 0.53%; (8.33 nM) 2.58%; (100 nM) 3.4%; (833.33 nM) 1.35%; (10000 nM) -1.75%.

Turning to `O=[N+]([O-])c1c(Nc2cc(F)cc(Cl)c2)ccc2nonc12`, the “inhibition” value (1 nM) is 1.7%; the “inhibition” value (8.33 nM) was 2.32%; the “inhibition” value (100 nM) is 1.45%; the “inhibition” value (833.33 nM) is -0.1%; the “inhibition” value (10000 nM) is 2.66%.

For `COC(=O)c1sccc1S(=O)(=O)Nc1ccc(Nc2ccccc2)cc1OC`, the “inhibition” value is, setting by setting: (1 nM) 2.58%; (8.33 nM) 5.94%; (100 nM) 2.5%; (833.33 nM) 5.14%; (10000 nM) 8.94%.

For the compound `CCCCC#Cc1nc(NC)c2ncn([C@@H]3O[C@H](CO)[C@@H](O)[C@H]3O)c2n1`, the “inhibition” value was -0.9% (1 nM); -1.35% (8.33 nM); 0.37% (100 nM); -1.59% (833.33 nM); -0.62% (10000 nM).
